Unmarked numbers belong to inactive results.
compound: C#CCNC(=O)CCSSCCC(=O)NCCc1ccc(C=O)c(C=O)c1; experiment: lysine labeling ratio R10:1 (500 µM / 50 µM probe), SILAC-ABPP in living cells; higher = lower intrinsic lysine reactivity toward the probe, active = 2 or less; settings: HeLa; probe concentrations 500 vs 50 µM
Outline: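 R, given per lysine, is the filtered median high-probe/low-probe MS1 peptide ratio, with the median then taken across forward and reverse replicates. Cells were living SILAC light and heavy HeLa cells in PBS at room temperature, labelled with 50 µM or 500 µM of an alkyne-tagged, disulfide-linked lysine probe. The ceiling applied is 20.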

UniProt P11717, sequence (P11717 whole entry): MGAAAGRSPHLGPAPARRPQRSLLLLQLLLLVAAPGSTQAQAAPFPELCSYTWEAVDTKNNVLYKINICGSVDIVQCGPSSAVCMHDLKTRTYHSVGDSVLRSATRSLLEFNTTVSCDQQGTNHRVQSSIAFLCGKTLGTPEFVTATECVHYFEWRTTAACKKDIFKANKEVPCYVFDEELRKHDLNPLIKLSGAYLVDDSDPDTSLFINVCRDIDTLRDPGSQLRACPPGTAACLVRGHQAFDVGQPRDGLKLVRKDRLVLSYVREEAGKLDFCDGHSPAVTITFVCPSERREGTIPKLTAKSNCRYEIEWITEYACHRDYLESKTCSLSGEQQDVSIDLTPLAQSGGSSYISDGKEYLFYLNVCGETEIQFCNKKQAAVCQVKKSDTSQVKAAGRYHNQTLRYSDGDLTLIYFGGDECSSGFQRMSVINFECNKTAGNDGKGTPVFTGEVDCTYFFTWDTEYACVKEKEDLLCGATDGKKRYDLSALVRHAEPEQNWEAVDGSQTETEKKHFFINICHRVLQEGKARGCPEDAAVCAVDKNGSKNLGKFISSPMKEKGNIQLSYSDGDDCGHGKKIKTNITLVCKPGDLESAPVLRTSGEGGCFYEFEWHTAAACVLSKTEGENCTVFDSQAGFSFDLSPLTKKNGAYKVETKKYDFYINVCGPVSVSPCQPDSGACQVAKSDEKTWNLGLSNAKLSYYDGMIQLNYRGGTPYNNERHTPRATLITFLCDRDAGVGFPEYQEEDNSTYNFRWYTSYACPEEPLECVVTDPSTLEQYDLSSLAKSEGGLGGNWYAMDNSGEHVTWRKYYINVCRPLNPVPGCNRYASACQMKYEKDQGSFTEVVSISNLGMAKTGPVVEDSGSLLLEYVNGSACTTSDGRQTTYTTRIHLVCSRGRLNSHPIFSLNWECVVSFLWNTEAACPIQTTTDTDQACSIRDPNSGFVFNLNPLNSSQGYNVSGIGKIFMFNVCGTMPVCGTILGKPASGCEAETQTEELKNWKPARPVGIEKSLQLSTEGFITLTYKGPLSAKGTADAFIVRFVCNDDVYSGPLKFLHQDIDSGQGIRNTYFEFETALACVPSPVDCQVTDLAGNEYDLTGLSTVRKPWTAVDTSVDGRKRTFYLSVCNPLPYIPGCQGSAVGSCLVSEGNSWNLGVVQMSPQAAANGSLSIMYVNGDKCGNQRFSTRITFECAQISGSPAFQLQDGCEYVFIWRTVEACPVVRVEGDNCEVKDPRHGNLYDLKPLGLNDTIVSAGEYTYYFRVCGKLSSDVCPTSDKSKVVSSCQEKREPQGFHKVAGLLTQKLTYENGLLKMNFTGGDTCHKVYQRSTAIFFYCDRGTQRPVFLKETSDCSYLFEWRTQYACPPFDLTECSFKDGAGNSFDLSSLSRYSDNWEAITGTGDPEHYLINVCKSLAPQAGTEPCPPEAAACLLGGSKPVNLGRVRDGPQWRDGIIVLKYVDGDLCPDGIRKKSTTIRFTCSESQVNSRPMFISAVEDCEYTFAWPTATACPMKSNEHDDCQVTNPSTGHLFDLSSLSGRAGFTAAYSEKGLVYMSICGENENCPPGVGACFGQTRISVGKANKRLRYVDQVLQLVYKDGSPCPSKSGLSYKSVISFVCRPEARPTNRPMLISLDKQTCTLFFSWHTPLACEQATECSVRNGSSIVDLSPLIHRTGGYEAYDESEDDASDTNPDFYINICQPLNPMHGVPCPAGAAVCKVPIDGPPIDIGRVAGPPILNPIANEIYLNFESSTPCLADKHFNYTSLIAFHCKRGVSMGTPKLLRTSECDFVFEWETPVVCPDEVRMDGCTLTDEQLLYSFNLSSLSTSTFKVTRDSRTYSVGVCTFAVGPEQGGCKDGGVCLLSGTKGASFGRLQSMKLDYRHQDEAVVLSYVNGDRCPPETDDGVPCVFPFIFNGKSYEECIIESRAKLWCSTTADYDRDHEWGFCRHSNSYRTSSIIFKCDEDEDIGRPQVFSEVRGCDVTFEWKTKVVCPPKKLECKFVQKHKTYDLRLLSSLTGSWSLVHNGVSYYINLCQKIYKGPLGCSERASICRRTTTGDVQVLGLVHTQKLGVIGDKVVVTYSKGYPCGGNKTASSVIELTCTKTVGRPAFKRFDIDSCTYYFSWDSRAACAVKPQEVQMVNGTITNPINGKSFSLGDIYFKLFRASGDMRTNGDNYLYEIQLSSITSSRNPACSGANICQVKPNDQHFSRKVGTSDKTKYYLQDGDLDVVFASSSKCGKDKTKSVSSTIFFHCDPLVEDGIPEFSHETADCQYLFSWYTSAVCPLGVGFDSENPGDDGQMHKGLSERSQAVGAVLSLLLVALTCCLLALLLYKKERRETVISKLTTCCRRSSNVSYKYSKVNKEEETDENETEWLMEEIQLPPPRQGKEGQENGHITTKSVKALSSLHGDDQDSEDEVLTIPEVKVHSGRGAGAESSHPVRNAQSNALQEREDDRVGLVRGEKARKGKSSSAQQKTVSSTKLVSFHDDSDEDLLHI
UniProt P07942, sequence (P07942 whole entry): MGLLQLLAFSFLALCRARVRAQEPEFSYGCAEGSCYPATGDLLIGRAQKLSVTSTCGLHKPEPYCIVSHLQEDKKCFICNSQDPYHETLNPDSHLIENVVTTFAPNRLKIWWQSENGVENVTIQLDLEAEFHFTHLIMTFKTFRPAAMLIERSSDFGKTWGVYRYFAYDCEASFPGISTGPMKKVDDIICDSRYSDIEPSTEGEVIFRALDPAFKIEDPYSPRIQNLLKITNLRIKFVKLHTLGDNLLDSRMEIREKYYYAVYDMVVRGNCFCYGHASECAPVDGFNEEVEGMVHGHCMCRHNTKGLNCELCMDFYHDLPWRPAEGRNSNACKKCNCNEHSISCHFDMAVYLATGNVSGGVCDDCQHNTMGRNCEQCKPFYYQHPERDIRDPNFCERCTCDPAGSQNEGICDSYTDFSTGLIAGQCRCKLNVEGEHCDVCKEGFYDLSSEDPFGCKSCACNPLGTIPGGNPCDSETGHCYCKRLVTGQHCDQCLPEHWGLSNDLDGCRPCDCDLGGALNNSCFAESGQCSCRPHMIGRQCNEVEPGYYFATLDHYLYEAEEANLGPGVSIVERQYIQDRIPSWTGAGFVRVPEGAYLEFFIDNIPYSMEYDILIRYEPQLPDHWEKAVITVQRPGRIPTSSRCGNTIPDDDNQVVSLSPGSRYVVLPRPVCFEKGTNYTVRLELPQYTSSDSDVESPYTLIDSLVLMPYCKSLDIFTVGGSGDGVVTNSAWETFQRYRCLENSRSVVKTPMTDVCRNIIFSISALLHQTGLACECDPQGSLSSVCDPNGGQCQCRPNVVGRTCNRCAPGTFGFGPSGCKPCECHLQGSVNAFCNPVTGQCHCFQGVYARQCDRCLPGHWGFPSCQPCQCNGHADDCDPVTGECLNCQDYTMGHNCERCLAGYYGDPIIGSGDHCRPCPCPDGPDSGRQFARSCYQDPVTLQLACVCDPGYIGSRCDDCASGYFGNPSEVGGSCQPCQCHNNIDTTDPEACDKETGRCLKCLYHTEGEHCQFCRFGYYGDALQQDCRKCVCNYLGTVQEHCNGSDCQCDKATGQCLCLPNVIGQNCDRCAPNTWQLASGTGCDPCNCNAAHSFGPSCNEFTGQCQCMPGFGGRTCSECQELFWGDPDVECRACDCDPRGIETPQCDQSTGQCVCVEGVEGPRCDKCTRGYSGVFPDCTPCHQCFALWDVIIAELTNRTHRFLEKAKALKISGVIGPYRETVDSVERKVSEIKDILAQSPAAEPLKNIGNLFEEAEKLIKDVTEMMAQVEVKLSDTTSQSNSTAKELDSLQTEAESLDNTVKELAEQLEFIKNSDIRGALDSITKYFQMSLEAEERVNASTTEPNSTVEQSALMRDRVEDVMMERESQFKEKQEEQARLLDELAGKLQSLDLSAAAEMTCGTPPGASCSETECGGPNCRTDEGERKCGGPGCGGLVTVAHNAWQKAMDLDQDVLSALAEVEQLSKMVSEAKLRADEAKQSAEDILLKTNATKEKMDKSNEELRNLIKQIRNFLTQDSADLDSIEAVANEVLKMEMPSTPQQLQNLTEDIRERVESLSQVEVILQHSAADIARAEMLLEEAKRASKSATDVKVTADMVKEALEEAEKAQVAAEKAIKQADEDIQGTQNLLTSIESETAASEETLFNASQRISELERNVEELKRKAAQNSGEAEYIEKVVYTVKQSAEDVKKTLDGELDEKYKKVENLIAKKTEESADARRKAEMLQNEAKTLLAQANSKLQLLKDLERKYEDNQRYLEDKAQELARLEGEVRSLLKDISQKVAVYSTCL
UniProt P26641, sequence (P26641 whole entry): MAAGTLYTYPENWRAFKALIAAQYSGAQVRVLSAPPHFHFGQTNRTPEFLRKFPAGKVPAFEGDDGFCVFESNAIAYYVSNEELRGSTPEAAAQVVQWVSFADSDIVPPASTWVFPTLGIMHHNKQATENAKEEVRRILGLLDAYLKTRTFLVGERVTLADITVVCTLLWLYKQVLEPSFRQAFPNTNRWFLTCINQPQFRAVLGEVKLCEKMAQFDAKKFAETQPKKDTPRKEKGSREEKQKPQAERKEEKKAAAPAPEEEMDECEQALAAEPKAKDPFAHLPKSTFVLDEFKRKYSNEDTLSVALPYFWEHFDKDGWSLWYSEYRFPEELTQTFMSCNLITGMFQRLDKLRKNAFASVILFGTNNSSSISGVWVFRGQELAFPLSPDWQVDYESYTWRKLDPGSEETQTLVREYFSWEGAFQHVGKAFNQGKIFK
UniProt Q96IZ0, sequence (Q96IZ0 whole entry): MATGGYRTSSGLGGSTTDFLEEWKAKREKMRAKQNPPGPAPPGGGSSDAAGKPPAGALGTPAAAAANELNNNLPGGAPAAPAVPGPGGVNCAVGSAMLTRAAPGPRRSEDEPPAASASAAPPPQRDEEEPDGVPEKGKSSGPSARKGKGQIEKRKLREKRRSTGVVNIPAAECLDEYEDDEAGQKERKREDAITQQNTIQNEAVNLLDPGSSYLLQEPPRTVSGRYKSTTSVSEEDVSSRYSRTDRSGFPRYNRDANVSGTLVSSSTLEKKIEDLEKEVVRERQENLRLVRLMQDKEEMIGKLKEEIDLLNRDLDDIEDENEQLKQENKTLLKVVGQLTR

| Target | lysine labeling ratio R10:1 |
| --- | --- |
| DARS (lysine site: K40) (UniProt P14868) | 2.54 |
| HMGN2 (lysine site: K18) (UniProt P05204) | 2.09 |
| GAPDH (lysine site: K334) (UniProt P04406) | 5.36 |
| UniProt Q9BSJ8 (lysine site: K197) | 5.31 |
| TMED9 (lysine site: K95) (UniProt Q9BVK6) | 4.55 |
| GALNT2 (lysine site: K103) (UniProt Q10471) | 2.75 |
| CLTC (lysine site: K1264) (UniProt Q00610) | 1.58 (active) |
| MSN (lysine site: K63) (UniProt P26038) | 1.1 (active) |
| IGF2R (lysine site: K2197) (UniProt P11717) | 8.12 |
| UniProt P60842 (lysine site: K238) | 1.54 (active) |
| ACTN4 (lysine site: K760) (UniProt O43707) | 4.05 |
| LAMB1 (lysine site: K158) (UniProt P07942) | 1.78 (active) |
| UniProt P62249 (lysine site: K131) | 2.97 |
| IGF2R (lysine site: K1230) (UniProt P11717) | 1.74 (active) |
| RPS3A (lysine site: K249) (UniProt P61247) | 1.8 (active) |
| UniProt P26639 (lysine site: K712) | 1.83 (active) |
| ENO1 (lysine site: K420) (UniProt P06733) | 2.65 |
| CCT6A (lysine site: K199) (UniProt P40227) | 0.593 (active) |
| UniProt Q99623 (lysine site: K262) | 3.03 |
| EEF1G (lysine site: K437) (UniProt P26641) | 3.73 |

| Target | lysine labeling ratio R10:1 |
| --- | --- |
| HNRNPM (lysine site: K145) (UniProt P52272) | 2.08 |
| WNT5A (lysine site: K283) (UniProt P41221) | 3.04 |
| FLNA (lysine site: K916) (UniProt P21333) | 1.76 (active) |
| HSPA9 (lysine site: K300) (UniProt P38646) | 2.25 |
| LRPAP1 (lysine site: K107) (UniProt P30533) | 1.78 (active) |
| PAWR (lysine site: K227) (UniProt Q96IZ0) | 1.06 (active) |
| PDIA3 (lysine site: K362) (UniProt P30101) | 2.15 |
| UniProt Q6PIU2 (lysine site: K359) | 1.48 (active) |
| FZD1 (lysine site: K384) (UniProt Q9UP38) | 0.938 (active) |
| UniProt Q16181 (lysine site: K373) | 2.37 |
| CADM1 (lysine site: K93) (UniProt Q9BY67) | 4.95 |
| ROBO1 (lysine site: K316) (UniProt Q9Y6N7) | 6.23 |
| UniProt P08727 (lysine site: K265) | 3.48 |
| SLC39A6 (lysine site: K143) (UniProt Q13433) | 4.18 |
| EGFR (lysine site: K212) (UniProt P00533) | 2.63 |
| UniProt P60866 (lysine site: K8) | 2.33 |
| IGF1R (lysine site: K221) (UniProt P08069) | 1.51 (active) |
| LAMB1 (lysine site: K1746) (UniProt P07942) | 3.26 |
| UniProt P62244 (lysine site: K88) | 1.79 (active) |
| GPC1 (lysine site: K338) (UniProt P35052) | 7.36 |
